Here are results for nine compounds from PubChem BioAssay (NCI).

Each structure is given as a SMILES string. The panel holds about 83,000 compounds, 20% with a hit somewhere; the sample as a whole holds those more often.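 Single-dose data. Exposure time 48 hours. Values below 10 considered active.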 Values without a mark were called inactive. The source made the active and inactive calls.

Common to all, as to test: NCI-60 one-dose screen, 48 h (100 = growth as untreated, 0 = no growth, -100 = all killed)
In one assay the test system is HCT-15 colon. The conditions noted are these: 10 µM unless noted.
A further assay concerns SNB-75 CNS. The settings on record: 10 µM.
A further assay has as its system SNB-19 CNS. The conditions noted are these: 10 µM unless noted.
Another assay relates to U251 CNS. The settings on record: 10 µM unless noted.
In another assay the test system is PC-3 prostate. The settings on record: 10 µM unless noted.
For a further assay, the system named is SK-MEL-5 melanoma. The settings on record: 10 µM unless noted.
For another assay, the system named is UACC-62 melanoma. The conditions noted are these: 10 µM unless noted.
The test system of another assay is LOX IMVI melanoma. The settings on record: 10 µM unless noted.
For the next assay, the system named is SK-MEL-28 melanoma. The settings on record: 10 µM unless noted.
The next assay has as its system SK-MEL-2 melanoma. The conditions noted are these: 10 µM unless noted.
In a further assay the test system is EKVX NSCLC. The settings on record: 10 µM unless noted.
For the next assay, the system named is SN12C renal. The settings on record: 10 µM unless noted.
A further assay has as its system UO-31 renal. The settings on record: 10 µM unless noted.
A further assay has as its system TK-10 renal. The settings on record: 10 µM unless noted.
The next assay relates to CAKI-1 renal. The settings on record: 10 µM unless noted.
The subject of the next assay is A498 renal. The conditions noted are these: 10 µM unless noted.
The subject of a further assay is CCRF-CEM leukemia. The settings on record: 10 µM unless noted.
The next assay has as its system MOLT-4 leukemia. The conditions noted are these: 10 µM unless noted.
The subject of a further assay is ACHN renal. The settings on record: 10 µM unless noted.

As to `COC(=O)C1CCCN1C(=O)[C@@H]1CCCN1C(=O)[C@H](Cc1c[nH]c2ccccc12)NC(=S)Nc1cc(C(F)(F)F)cc(C(F)(F)F)c1` (stereo partly specified), the growth with HCT-15 colon was 40%; with SNB-75 CNS, 55.1%; in the assay on SNB-19 CNS, 49.7%; in the assay with U251 CNS, 35.9%; with PC-3 prostate, 20.4%; with SK-MEL-5 melanoma, 58.1%. Moreover, the growth was 63.6% in the assay on UACC-62 melanoma; 36.1% in the assay on LOX IMVI melanoma; 80.9% with SK-MEL-28 melanoma; 67.5% in the assay with SK-MEL-2 melanoma; 49.8% in the assay on EKVX NSCLC; 65.5% in the assay with SN12C renal. In addition, the growth in the assay on UO-31 renal was 49.7%; in the assay with TK-10 renal it was 56.7%; with CAKI-1 renal, 33.7%; with A498 renal, 65.4%; with CCRF-CEM leukemia, 24%; in the assay on MOLT-4 leukemia it was 27%.

For the compound `CC1(c2ccc(Cl)cc2)OC(=O)CC(=O)O1`, the growth in the assay on HCT-15 colon is 102%; in the assay on SNB-75 CNS, 99%; in the assay on SNB-19 CNS, 97%; in the assay with U251 CNS, 102%; in the assay with PC-3 prostate, 101%; in the assay on SK-MEL-5 melanoma it was 110%. The growth with UACC-62 melanoma was 102%; with LOX IMVI melanoma it was 106%; with SK-MEL-28 melanoma, 112%; in the assay with EKVX NSCLC, 98.4%; in the assay on SN12C renal, 102%; with UO-31 renal, 90.3%. Also, the growth in the assay with TK-10 renal is 121%; in the assay on ACHN renal, 98.5%; in the assay on CAKI-1 renal, 94.9%; in the assay on A498 renal it was 101%; in the assay on CCRF-CEM leukemia, 100%; in the assay with MOLT-4 leukemia it was 100%.

For the compound `COc1ccc(CNCCCN2C(=O)c3ccc4c5c(ccc(c35)C2=O)C(=O)N(CCCNCCCCNCCCN)C4=O)c(OC)c1OC`, the growth in the assay on HCT-15 colon is 19.7%; in the assay on SNB-75 CNS, -26.8% (active); with SNB-19 CNS, 28%; in the assay with U251 CNS it was -6.34% (active); with PC-3 prostate, 15.3%; with UACC-62 melanoma, 1.36% (active). Further, the growth in the assay with LOX IMVI melanoma is 6.59% (active); in the assay on SK-MEL-28 melanoma it was 29%; in the assay with SK-MEL-2 melanoma, -36.5% (active); in the assay with EKVX NSCLC, 48.7%; with SN12C renal, -54.6% (active); in the assay with UO-31 renal, 51.4%. Moreover, the growth in the assay with TK-10 renal was 25.7%; in the assay with CAKI-1 renal, 56.1%; with A498 renal, 80%; in the assay with CCRF-CEM leukemia, 16.5%; in the assay with MOLT-4 leukemia, 14.4%.

Consider `Cc1ccc2[nH]c(=O)c3c(c2c1)Oc1ncn2nc(-c4ccco4)nc2c1C3c1ccc(Cl)cc1` (stereo unspecified), for which the growth in the assay with HCT-15 colon was 91.6%; in the assay on SNB-19 CNS it was 88.2%; in the assay on U251 CNS it was 97.7%; in the assay with PC-3 prostate, 93.7%; with SK-MEL-5 melanoma, 99%; in the assay on UACC-62 melanoma, 101%. Moreover, the growth was 90.4% in the assay with LOX IMVI melanoma; 103% in the assay on SK-MEL-28 melanoma; 95.6% in the assay on SK-MEL-2 melanoma; 90.9% in the assay on EKVX NSCLC; 96.2% with SN12C renal; 84.9% in the assay with UO-31 renal. Also, the growth in the assay on TK-10 renal was 107%; in the assay with ACHN renal it was 94.6%; in the assay with CAKI-1 renal, 91.9%; in the assay on A498 renal it was 96.8%; with CCRF-CEM leukemia, 97.4%; in the assay on MOLT-4 leukemia it was 103%.

Regarding `CC(=O)Nc1nc(N)nc(NC(C)=O)c1N=O`, the growth was 104% in the assay on HCT-15 colon; 109% with SNB-75 CNS; 111% in the assay with SNB-19 CNS; 116% with U251 CNS; 99.6% in the assay with PC-3 prostate; 114% in the assay on SK-MEL-5 melanoma. For the same compound, the growth was 109% with UACC-62 melanoma; 94.3% in the assay on LOX IMVI melanoma; 115% with SK-MEL-28 melanoma; 106% in the assay with SN12C renal; 93.3% with UO-31 renal; 114% in the assay with TK-10 renal. Besides, the growth is 104% with ACHN renal, 118% in the assay with A498 renal, 112% in the assay on CCRF-CEM leukemia and 113% in the assay with MOLT-4 leukemia.

On to `NC(N)=Nc1nc2ccccc2o1`, for which the growth in the assay on HCT-15 colon was 105%; in the assay on SNB-75 CNS, 111%; with U251 CNS, 101%; with PC-3 prostate, 57.6%; in the assay on SK-MEL-5 melanoma, 93.8%; with UACC-62 melanoma, 104%. The growth in the assay on LOX IMVI melanoma was 95.5%; in the assay on SK-MEL-28 melanoma, 95.5%; in the assay with SK-MEL-2 melanoma it was 133%; with EKVX NSCLC it was 109%; in the assay with SN12C renal, 110%; in the assay on UO-31 renal, 99.9%. In addition, the growth in the assay on TK-10 renal was 129%; in the assay with ACHN renal, 96.6%; with A498 renal, 89.5%; with CCRF-CEM leukemia it was 80.1%; with MOLT-4 leukemia, 95.4%.

On to `COP(=O)(OC)/C(=N\NS(=O)(=O)c1ccc(C)cc1)c1ccccc1`, for which the growth with HCT-15 colon was 112%; with SNB-19 CNS it was 94.7%; in the assay on U251 CNS, 105%; in the assay with PC-3 prostate, 86.5%; with SK-MEL-5 melanoma it was 97.9%; in the assay on UACC-62 melanoma, 96.7%. Also, the growth in the assay with LOX IMVI melanoma is 102%; with SK-MEL-28 melanoma, 110%; in the assay with SK-MEL-2 melanoma it was 110%; in the assay on EKVX NSCLC, 97.7%; in the assay with SN12C renal it was 105%; with UO-31 renal it was 92.6%. In addition, the growth was 88% in the assay on TK-10 renal; 101% with ACHN renal; 62.1% in the assay on CAKI-1 renal; 92.4% in the assay with A498 renal; 124% in the assay on CCRF-CEM leukemia; 103% in the assay on MOLT-4 leukemia.

In the case of `COc1ccc2c(c1)C(c1cc(OC)c3c(c1)OCO3)C1=C(COC1=O)N2` (stereo unspecified), the growth in the assay on HCT-15 colon was 26.2%; in the assay on SNB-75 CNS, 43.6%; in the assay on SNB-19 CNS, 35.2%; with U251 CNS, 20.3%; in the assay on PC-3 prostate, 21.9%; with UACC-62 melanoma, 46.7%. Moreover, the growth in the assay with LOX IMVI melanoma is 20.1%; with SK-MEL-2 melanoma it was 33.2%; in the assay on EKVX NSCLC, 41.1%; in the assay with SN12C renal, 28%; in the assay on UO-31 renal it was 62%; with TK-10 renal it was 60.8%. Further, the growth in the assay on CAKI-1 renal was 51.1%; with A498 renal, 30%; in the assay on CCRF-CEM leukemia, 7.1% (active); with MOLT-4 leukemia, 16.5%.

Regarding `CCOC(=O)C1CCNC(=O)C1=O` (stereo unspecified), the growth in the assay with HCT-15 colon is 111%; in the assay on SNB-75 CNS it was 101%; in the assay with U251 CNS, 111%; in the assay on PC-3 prostate it was 105%; in the assay with SK-MEL-5 melanoma it was 101%; with UACC-62 melanoma, 101%. In addition, the growth was 97.8% with LOX IMVI melanoma; 112% in the assay on SK-MEL-28 melanoma; 107% with SK-MEL-2 melanoma; 122% in the assay with EKVX NSCLC; 97.3% in the assay with SN12C renal; 94.2% in the assay with UO-31 renal. The growth in the assay on TK-10 renal is 103%; in the assay on ACHN renal it was 105%; with CAKI-1 renal, 97.8%; in the assay with A498 renal it was 110%; in the assay with CCRF-CEM leukemia, 93.7%; with MOLT-4 leukemia it was 96.6%.
